# Records with an inconclusive call do not appear. Some structures have more than one record in an assay (separate samples or runs), and their calls can disagree. Calls of active or inactive are those of the source. Calls come from the whole dose curve.
# Experiment: p53 small molecule agonists, cell-based qHTS assay with human liver microsomes: qHTS cell viability counter screen (AID 1963579); note: nearly all actives have a fitted effect of over 45% in size
# Details: p53RE-bla HCT-116 viability, ATP luminescence, 16 h, HLM; series mostly up to 66 µM; activity change, negative = cytotoxicity: at the top concentration
# From the text: National Center for Advancing Translational Sciences [NCATS]
# Division of Preclinical Innovation [DPI]
# U.S. Environmental Protection Agency [EPA]
# National Institutes of Environmental Health Sciences [NIEHS]
# National Toxicology Program [NTP]
# U.S. Food and Drug Administration [FDA]
# p53, a tumor suppressor protein, is activated following cellular insult, including DNA damage and other cellular stresses. The activation of p53 regulates cell fate by inducing DNA repair, cell cycle arrest, apoptosis, or cellular senescence. The activation of p53, therefore, is a good indicator of DNA damage and other cellular stresses. […] The activation of the reporter gene under culture conditions can be detected by fluorescence intensity. This cell line was used to screen the Tox21 10K compound library in the condition of presence of human liver microsomes and to identify agonists that activate the p53 signaling pathway after in vitro metabolic activation (Ooka et al., Archive of Toxicology 96:1975-1987, 2022).
# Tox21 Assay Protocol Summary:
# The p53RE-bla cells were dispensed at 4,000cells/3ul/well in 1536-well black-clear bottom plates. After the assay plates were incubated at 37 C, 5% CO2 incubator for 5 hours, 23 nL of compounds dissolved in DMSO, positive controls or DMSO only was transferred to the assay plate. Following compound addition, 3 uL of human liver microsomes (XenoTech, Kansas City, KS) at final concentration of 0.5 mg/mL and 1uL of B-Nicotinamide adenine dinucleotide 2'-phosphate (NADPH) at final concentration of 0.5 mg/mL were transferred to the assay plate. The plates were incubated at 37 C for 16 hours. 1 uL of LiveBLAzer detection mixture was added to each well and the plates were incubated at room temperature in the dark for 2 h. Fluorescence intensity at 460 and 530 nm emission and 405 nm excitation were measured by an Envision plate reader. For cell viability readout that measures cytotoxicity, 4 ul/well of CellTiter-Glo reagent was added into the assay plates using a Flying Reagent Dispenser. After 30 min incubation at room temperature, the luminescence intensity in the plates was measured using a ViewLux plate reader.
# % is set by controls: 0 for no effect and ±100 for the full control effect; potency is the fitted concentration of half-maximal effect.
SMILES,"activity change, negative = cytotoxicity",Potency
CC(=O)N(CC(O)CO)c1c(I)c(C(=O)NCCO)c(I)c(C(=O)NCC(O)CO)c1I (stereo not given),31.9% [at 30.3 µM] (inactive),–
Nc1cc(Cl)cc(S(=O)(=O)O)c1O,0.0063% (inactive),–
CN1CCN(CCCN2c3ccccc3Sc3ccc(S(=O)(=O)N(C)C)cc32)CC1,-0.238% [at 30.3 µM] (inactive),–
O=C(Nc1cccc(Cl)c1)OCC#CCCl,-4.46% (inactive),–
O=C(N/N=C/c1ccc([N+](=O)[O-])o1)c1ccc(O)cc1,1.12% [at 30.3 µM] (inactive),–
CCCCC(CC)CN1CN(CC(CC)CCCC)CC(C)(N)C1 (stereo not given),-6.93% [at 30.3 µM] (inactive),–
Oc1ccc2c(c1)Cc1ccccc1-2,-20.7% (inactive),–
Cc1cc(O)c(C(C)C)cc1Cl,–,inactive
Cc1c(C(=O)O)cccc1[N+](=O)[O-],–,23.3 µM (active)
CCC1(C)CC(=O)NC1=O (stereo not given),0.476% [at 30.3 µM] (inactive),–
CO[C@@]1(NC(=O)Cc2cccs2)C(=O)N2C(C(=O)O)=C(COC(N)=O)CS[C@@H]21,19.4% [at 30.3 µM] (inactive),–
C=C(C)c1cccc(C(=C)C)c1,2.33% (inactive),–
C[C@]12CCC(=O)C=C1[C@@H]1C[C@@H]1[C@H]1[C@@H]3[C@@H]4C[C@@H]4[C@@]4(CCC(=O)O4)[C@@]3(C)CC[C@@H]12,-2.22% [at 30.3 µM] (inactive),–
O=C1NCCN1,5.64% (inactive),–
CCCOC(OCCC)OCCC,6.23% (inactive),–
CCCCCCCCCCCC(=O)OCC(O)CO (stereo not given),3.32% (inactive),–
CC(CC=O)CCCC(C)(C)O (stereo not given),7.66% (inactive),–
Cn1cc(C(=O)[C@@H]2CCc3nc[nH]c3C2)c2ccccc21,0.957% [at 30.3 µM] (inactive),–
Cc1c(-c2cccnc2)c2ccccc2n1CCCCC(=O)O,9% (inactive),–
O=C(O)COC(=O)Cc1ccccc1Nc1c(Cl)cccc1Cl,2.6% [at 30.3 µM] (inactive),–

SMILES,"activity change, negative = cytotoxicity",Potency
CC1=C(C=O)C(C)(C)CCC1,0.227% (inactive),–
CC1=NN(c2cccc(S(=O)(=O)O)c2)C(=O)C1,4.36% (inactive),–
CC(C)Cc1ccc(CC(=O)O)cc1,-10.7% [at 30.3 µM] (inactive),–
CCOC(=O)/C=C(C)/C=C/C=C(C)/C=C/c1c(C)cc(OC)c(C)c1C,-1.5% [at 30.3 µM] (inactive),–
CCO[C@H](Cc1ccc(OCCc2ccc(OS(C)(=O)=O)cc2)cc1)C(=O)O,-6.06% [at 30.3 µM] (inactive),–
COC(=O)C1=C(C)NC(C)=C(C(=O)OC(C)C)C1c1cccc2nonc12 (stereo not given),-0.868% [at 30.3 µM] (inactive),–
O=C(NCC(O)CO)c1c(I)c(C(=O)NCC(O)CO)c(I)c(N(CCO)C(=O)CO)c1I (stereo not given),1.34% [at 30.3 µM] (inactive),–
Clc1cc(Cl)c2c(c1)N=C1CCCCCN1C2,15.8% [at 30.3 µM] (inactive),–
CC1=CC=C(C(C)C)CC1,-5.01% (inactive),–
CCOc1ccc2nc3cc(N)ccc3c(N)c2c1,-10.4% [at 30.3 µM] (inactive),–
CO/N=C1\CN(c2nc3c(cc2F)c(=O)c(C(=O)O)cn3C2CC2)CC1CN (stereo not given),1.05% [at 30.3 µM] (inactive),–
O=C1Cc2cc(CCN3CCN(c4nsc5ccccc45)CC3)c(Cl)cc2N1,1.1% [at 30.3 µM] (inactive),–
Cc1c(N)cccc1N,0.968% (inactive),–
CCCCN,-2.2% [at 30.3 µM] (inactive),–
CC1(C)CC(=O)CC(C)(C)N1,-27.2% (inactive),–
CC(=O)c1c(C)c([N+](=O)[O-])c(C(C)(C)C)c([N+](=O)[O-])c1C,-2.3% (inactive),–
CCN(CC)c1ccc(C(=C2C=CC(=[N+](CC)CC)C=C2)c2cc(S(=O)(=O)O)ccc2S(=O)(=O)[O-])cc1,-25% [at 30.3 µM] (inactive),–
CN(C)CCCN1c2ccccc2CCc2ccc(Cl)cc21,–,40.8 µM (active) and inactive
CC1=C(O)C(=O)CO1,-0.621% (inactive),–
O=C1CCCN1C1CCCCC1,5.85% (inactive),–

# Reference: PubChem BioAssay (Tox21)
